The values below come from PubChem BioAssay (EPA / NIEHS).

Molecules are shown by their SMILES. Activity calls are given as the source filed them. The calls were made as follows: active = hit-call score of the fitted dose curve at least 0.9, where 1 is the maximum; inactive = score below 0.9.

Read-out in the test: Human Leukocyte Antigen - DR isotype (HLADR), HLA-DRA (gene 3122)
The test can be described thus: BSK_BE3C_HLADR: BioMAP Diversity Plus: BE3C Assay for Human Leukocyte Antigen - DR isotype (HLADR) Biomarker Activity (AID 2283032). To be noted: primary human bronchial epithelial cells; actives raise or lower the signal. The procedure: BSK_BE3C is a cell-based, multiplexed-readout assay that uses bronchial epithelial cell, a human lung primary cell, with measurements taken at 24 hours after chemical dosing in a 96-well plate.BSK_BE3C_HLADR is an assay component measured in the BSK_BE3C assay. It measures HLA-DR antibody related to regulation of gene expression using ELISA technology.Data from the assay component BSK_BE3C_HLADR was analyzed into 1 assay endpoint. This assay endpoint, BSK_BE3C_HLADR, was analyzed with bidirectional fitting relative to DMSO as the negative control and baseline of activity. Using a type of binding reporter, gain or loss-of-signal activity can be used to understand changes in the signaling as they relate to the gene HLA-DRA. Furthermore, this assay endpoint can be referred to as a primary readout, because this assay has produced multiple assay endpoints where this one serves a signaling function. To generalize the intended target to other relatable targets, this assay endpoint is annotated to the cell adhesion molecules intended target family, where the subfamily is MHC Class II.
The levels of cell surface (or secreted, indicated by the prefix "s") biomarker endpoints were measured by ELISA. Overt cytotoxicity to cells in confluent adherent cultures (all systems other than the BT system) was assessed by measuring total protein levels using sulforhodamine B (SRB) staining in parallel cultures at the time of biomarker measurements, indicated as SRB endpoints. For proliferation assays for adherent cell types, individual cell types are cultured at sub-confluence and relative cell numbers quantified by SRB staining at time points optimized for each system (48 h: 3C and CASM3C systems; 72 h: BT and HDF3CGF systems; 96 h: SAg system). SRB was performed by staining cells with 0.1% SRB after fixation with 10% TCA and reading wells at 560 nm.Viability and proliferation of PBMC (T cells) was quantified by Alamar Blue reduction for the SAg and BT systems. For PBMC viability (referred to as PBMC Cytotoxicity within the assay endpoint names), cells were plated (75,000/well in a 96-well plate) and then chemical samples added for 1 h before addition of activators, SEB and TSST-1 (20 ng/mL final concentration each). Cells were incubated for 90 h. Then, Alamar Blue (20 uL/well) (Invitrogen, Cat DAL1100) was added for 6 h, and the plates were read with a fluorescence microplate reader at 546/580 nm (excitation/emission). For PBMC proliferation, cells were plated and activated as above but incubated for only 16 h prior to addition of Alamar Blue. Plates were read after 6 h.
For `CCCCC(CC)COC(=O)/C=C\C(=O)OCC(CC)CCCC` (stereo not given), the result was inactive.

With `O=[N+]([O-])c1cc(C(F)(F)F)ccc1Cl`, the result was inactive.

Consider `BrC1CCC(Br)C(Br)CCC(Br)C(Br)CCC1Br` (stereo not given), for which the AC50 is 1.49 µM (active).

Consider `Nc1cc([N+](=O)[O-])ccc1O`, for which the outcome was inactive.

As to `CCC(=O)OCc1ccccc1`, the outcome was inactive.

Consider `O=C1OC2(c3cc(Br)c(O)c(Br)c3Oc3c2cc(Br)c(O)c3Br)c2c(Cl)c(Cl)c(Cl)c(Cl)c21`, for which the AC50 is 0.56 µM (active).

Turning to `O=C(O)c1cn(C2CC2)c2cc(N3CCNCC3)c(F)cc2c1=O`, the outcome was inactive.

For the compound `C=C[Si](OCC)(OCC)OCC`, the outcome was inactive.

`CC(=O)/C=C/C1=C(C)CCCC1(C)C`: the result was inactive.

In the case of `CCCCCCCCC=O`, the result was inactive.

Take `C#C[C@]1(O)CC[C@H]2[C@@H]3CCC4=Cc5oncc5C[C@]4(C)[C@H]3CC[C@@]21C`: the result was inactive.

As to `CCn1c2ccccc2c2cc(N)ccc21`, the AC50 was 2.24 µM (active).

Take `c1ccc2sc(SN(C3CCCCC3)C3CCCCC3)nc2c1`: the result was inactive.

With `NCCNCCN`, the outcome was inactive.

Consider `Cc1ccc(Nc2ccc(O)c3c2C(=O)c2ccccc2C3=O)cc1`, for which the outcome was inactive.

Take `CC1COc2ccccc2N1C(=O)C(Cl)Cl` (stereo not given): the AC50 is 7.78 µM (active).

`COc1cc(C=O)ccc1OC(=O)C(C)C`: the result was inactive.

For `OC1OC[C@@H](O)[C@H](O)[C@H]1O` (stereo not given in full), the outcome was inactive.

On to `CC(=O)[C@H]1CC[C@H]2[C@@H]3CC=C4C[C@@H](O)CC[C@]4(C)[C@H]3CC[C@]12C`, for which the result was inactive.

On to `CN(CCOc1ccc(CC2SC(=O)NC2=O)cc1)c1ccccn1` (stereo not given), for which the concentration at half-maximal activity (AC50) is 20 µM (active).

As to `c1ccc2c(c1)c1cccc3ccc4cccc2c4c31`, the result was inactive.

Take `O=C(O)c1ccc([N+](=O)[O-])cc1`: the outcome was inactive.

In the case of `O=C1CCCCCCCCCCCCCCO1`, the AC50 is 20 µM (active).

Turning to `N#Cc1ccc(CC(=NNC(=O)Nc2ccc(OC(F)(F)F)cc2)c2cccc(C(F)(F)F)c2)cc1`, the result was inactive.

Consider `Cc1cc(C2(c3cc(C)c(O)cc3C)OS(=O)(=O)c3ccccc32)c(C)cc1O`, for which the result was inactive.

For `CC[Si](OC(C)=O)(OC(C)=O)OC(C)=O`, the result was inactive.

Turning to `O=C(O)C[C@H](O)C[C@H](O)/C=C/c1c(C2CC2)nc2ccccc2c1-c1ccc(F)cc1`, the concentration at half-maximal activity (AC50) was 0.028 µM (active).

Consider `Cc1ccc(O)c(C(C)(C)C)c1`, for which the AC50 is 30.5 µM (active).

Turning to `C=CCOC(=O)CCC1CCCCC1`, the outcome was inactive.

As for `CC1CCC(C(C)CS)CC1S` (stereo not given), the AC50 was 20 µM (active).

With `C[C@H]1C[C@@H]2[C@H]([C@@H](O)C[C@@]3(C)[C@H]2CC[C@]3(O)C(=O)CO)[C@@]2(C)C=CC(=O)C=C12`, the outcome was inactive.

In the case of `COC(=O)c1ccc(C)cc1`, the result was inactive.

In the case of `O=C=NC1CCC(CC2CCC(N=C=O)CC2)CC1` (stereo not given), the outcome was inactive.

For `CCCCC(CC)COCCC#N` (stereo not given), the outcome was inactive.

In the case of `CC(C)Oc1ccccc1O`, the result was inactive.

For the compound `CCCCCCCCCC=O`, the half-maximal activity concentration (AC50) is 20 µM (active).

On to `O=P(c1ccccc1)(c1ccccc1)c1ccccc1`, for which the result was inactive.

As to `CC(C)c1ccc(C(C)C)cc1`, the AC50 is 30.8 µM (active).

In the case of `CCCCC/C=C/C=C/C=O`, the AC50 is 20 µM (active).

For the compound `CNC[C@H](O)c1cccc(O)c1`, the result was inactive.
